Bioassay records deposited in PubChem BioAssay by several laboratories.
An excerpt weighted towards active compounds, which were near 1.7% of everything screened.
HDAC3 inhib: inhibitors of human histone deacetylase 3; recombinant HDAC3, fluorogenic peptide/trypsin coupled, fluorescence; inhibition, % at 8.3 µM; 320,000 compounds, 0.15% hits; AID 2718; in the data active means inhibition above about 26%, passing the limit was not always enough
Fh CTSL1 inh: counter-screen for PFM18AAP inhibitors: inhibitors of F. hepatica cathepsin L1; recombinant F. hepatica cathepsin L1, Z-Leu-Arg-MCA fluorescence; inhibition, % at 5.96 µM; 300,000 compounds, 0.49% hits; AID 1906;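 active means inhibition above the mean of all tested compounds plus 3 SD, set per screening campaign, cut at about 17% in these data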
m5-HT2A agonist: mouse HTR2A agonism via beta-arrestin recruitment; CHO-K1 mHTR2A beta-arrestin complementation, luminescence; percent of 30 µM serotonin response; 360,000 compounds, 0.66% hits; P35363; activation, % at 7.6 µM;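 active means activation above a run cutoff, the mean activation of all tested compounds plus 3 SD, cut at about 14% in these data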
LANA-H2B inh: blocks KSHV LANA binding to histone H2A/H2B; Q9QR71; cell-free LANA-H2A/H2B peptide, fluorescence polarization; inhibition, % (test concentration not listed); 320,000 compounds, 0.6% hits; in the data active means inhibition mostly above about 10%, no sharp cut-off; inactive means mostly below about 6.7%
Target sequence (Q9QR71 whole entry, looked up): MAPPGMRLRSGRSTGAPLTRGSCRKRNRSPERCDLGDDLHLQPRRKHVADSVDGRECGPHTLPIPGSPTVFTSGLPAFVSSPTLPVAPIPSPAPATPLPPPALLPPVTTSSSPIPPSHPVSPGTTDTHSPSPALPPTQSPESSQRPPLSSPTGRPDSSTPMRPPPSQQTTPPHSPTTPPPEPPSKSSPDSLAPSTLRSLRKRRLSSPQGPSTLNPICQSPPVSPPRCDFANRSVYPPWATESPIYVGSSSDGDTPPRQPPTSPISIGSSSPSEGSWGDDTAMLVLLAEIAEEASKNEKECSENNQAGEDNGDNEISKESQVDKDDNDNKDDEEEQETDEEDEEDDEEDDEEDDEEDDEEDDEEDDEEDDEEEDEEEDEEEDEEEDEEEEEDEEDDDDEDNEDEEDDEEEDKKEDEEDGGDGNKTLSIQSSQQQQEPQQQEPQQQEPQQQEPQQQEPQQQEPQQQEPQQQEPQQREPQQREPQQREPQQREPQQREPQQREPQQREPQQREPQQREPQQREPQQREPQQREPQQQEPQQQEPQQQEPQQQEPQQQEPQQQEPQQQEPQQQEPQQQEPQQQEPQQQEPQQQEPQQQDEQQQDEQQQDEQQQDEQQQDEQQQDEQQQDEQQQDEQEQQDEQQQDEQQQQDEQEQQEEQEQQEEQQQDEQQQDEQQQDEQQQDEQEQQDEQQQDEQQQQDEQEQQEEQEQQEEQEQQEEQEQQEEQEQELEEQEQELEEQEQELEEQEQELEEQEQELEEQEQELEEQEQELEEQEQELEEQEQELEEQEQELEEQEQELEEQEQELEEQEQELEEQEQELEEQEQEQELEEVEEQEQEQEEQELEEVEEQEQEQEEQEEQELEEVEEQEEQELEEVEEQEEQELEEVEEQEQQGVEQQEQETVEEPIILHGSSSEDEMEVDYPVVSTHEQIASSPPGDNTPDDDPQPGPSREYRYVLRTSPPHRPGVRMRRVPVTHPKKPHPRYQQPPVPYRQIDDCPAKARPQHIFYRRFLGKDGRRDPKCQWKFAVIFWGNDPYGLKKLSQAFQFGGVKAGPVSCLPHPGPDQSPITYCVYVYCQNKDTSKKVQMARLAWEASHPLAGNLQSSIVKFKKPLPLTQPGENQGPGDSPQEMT
OPRM1 ag: counter-screen for mouse HTR2A agonists: human mu opioid receptor agonists; shares compounds with m5-HT2A agonist; U2OS OPRM1 beta-arrestin PathHunter, luminescence; DMSO 0%, DAMGO 9.3 µM 100%; activation, % at 9.3 µM; 2,300 compounds, 5.3% hits;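 active means mean activation above the mean of DMSO-only wells plus 3 SD, cut at about 0.5% in these data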
m5-HT2A ag conf: mouse HTR2A agonism confirmed. AID 624381. CHO-K1 PathHunter beta-arrestin recruitment, luminescence; DMSO 0%, 30 µM serotonin 100%. activation, % at 7.6 µM. shares compounds with m5-HT2A agonist. 2,300 compounds, 19% hits;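 active means mean activation across triplicates above the hit threshold derived in the original primary screen, cut at about 15% in these data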
Numbers stand for hits; n = inactive; u = inconclusive; x = not tested or not shown; + = active, no number.

SMILES | HDAC3 inhib | Fh CTSL1 inh | m5-HT2A agonist | LANA-H2B inh | OPRM1 ag | m5-HT2A ag conf
O=C(COc1coc(CN2CCc3ccccc32)cc1=O)NCCc1ccccc1 | n | n | n | n | x | x
O=C1c2ccccc2-c2onc3ccc(NCc4ccco4)c1c23 | n | n | n | 111 | x | x
Nc1nc(N2CCN(Cc3ccccc3)CC2)n[nH]1 | n | n | 39.1 | n | n | 109.9
Cc1ccc(-c2noc(CN(C)C(=O)c3ccc(Br)o3)n2)cc1 | n | n | n | n | x | x
COc1cc(C(=O)N2CCC(N3CCCCCC3)CC2)cc(OC)c1OC | n | n | 15 | n | n | n
C=CCN1C(=O)c2ccc(C(=O)N3CCN(S(=O)(=O)c4cccc(F)c4)CC3)cc2C1=O | n | n | n | n | x | x
O=C(c1cnn(C(=O)c2ccco2)c1)c1ccccc1O | n | x | n | n | x | x
Oc1ccc(CCNc2c3ccccc3nc3ccccc23)cc1O | n | n | 42 | 14 | n | 58
O=C(CN1CCN(Cc2cccc(C(F)(F)F)c2)CC1)NCC(=O)Nc1ccc(F)c(F)c1F | x | x | n | x | x | x
CCn1c(COc2ccccc2C)nnc1SCC(=O)O | n | n | n | n | x | x
O=C(O)C1C2CCC(C2)C1C(=O)NCCc1cccc(Cl)c1 (configuration not stated) | n | n | 24.4 | n | n | n
Cc1nc(-c2nc(-c3c(C(=O)NNC(=O)Nc4cccc(Cl)c4)noc3C)cs2)cs1 | n | n | 19.3 | n | n | 51.8
O=C(C1CCN(S(=O)(=O)c2cnc[nH]2)CC1)N1CCN(c2ncccn2)CC1 | n | n | n | 17.2 | x | x
CCNc1nc(OC)nc(Oc2ccc(=O)n(-c3ccccc3)n2)n1 | n | n | 18.1 | n | n | n
COc1ccc(C(=O)N=C2SC3CS(=O)(=O)CC3N2c2ccc(C(C)=O)cc2)cc1 (configuration not stated) | n | n | 15.7 | n | n | n
O=C(Nc1cccnc1)c1cc(-c2ccco2)on1 | n | n | 20.3 | n | n | n
O=C(O)C1C2CCC(C2)C1C(=O)NCCc1ccc(F)cc1 (configuration not stated) | n | n | n | n | x | x
O=C(c1cnc2n(c1=O)CCS2)N1CCN(c2ccc(Cl)c(Cl)c2)CC1 | n | n | 20 | n | n | n
CCN(CC)C(=O)COC(=O)c1ccc(C)c(NC(=O)c2ccco2)c1 | n | n | n | n | x | x
O=C(CNC(=O)c1ccc(Br)o1)NCC(=O)OCc1ccccc1 | n | n | n | n | x | x
CCSC(=Nc1ccccc1)N1CCOCC1 | n | n | n | n | x | x
Cc1ccc(Cn2c(C)c(C(=O)NCc3cccc(C(F)(F)F)c3)sc2=O)cc1 | x | x | n | x | x | x
CN(CC(=O)Nc1ccc(F)cc1)C(=O)COc1ccccc1Cc1ccccc1 | n | n | n | n | x | x
O=C(Sc1ccc(Cl)cc1)c1ccccn1 | n | n | n | n | x | x
CCN(C(=O)C1CCN(S(=O)(=O)c2cccc3nonc23)CC1)c1ccccc1 | n | n | 15.1 | n | n | n
SMILES | HDAC3 inhib | Fh CTSL1 inh | m5-HT2A agonist | LANA-H2B inh | OPRM1 ag | m5-HT2A ag conf
O=C(NCCCN1CCCC1)c1ccc2c(c1)N(Cc1ccccc1)CCS2 | n | n | n | n | x | x
O=C(CCN1CCCO1)N1CCCC(N2CCN(c3ccccc3F)CC2)C1 (configuration not stated) | n | n | n | n | x | x
CN(CCOc1cccc2ccccc12)Cc1ccccc1 | n | n | 15 | n | n | 19
COc1cc(C(=O)N2CCN(C3CCCCC3)CC2)cc(OC)c1OC | n | n | 15 | n | n | n
O=C(Nc1nc2ccccc2s1)c1ccc(F)cc1 | n | n | 52.7 | n | n | n
CC(=O)Nc1ccc(OC(=O)c2cccnc2)cc1 | n | n | n | n | x | x
C=C(C)c1cccc(C(C)(C)NC(=O)Nc2ccc(C)cn2)c1 | x | n | 15 | x | n | 32
COc1ccc(N2CCN(C(=O)CCS(=O)(=O)c3ccc(OC)cc3)CC2)cc1 | n | n | n | n | x | x
CCC(c1nnnn1-c1ccc2c(c1)OCCO2)N1CCN(C/C=C/c2ccccc2)CC1 (configuration not stated) | x | x | 19.8 | x | n | 61.9
Cn1nnnc1NCc1ccccc1F | n | n | n | n | x | x
CCC/C(O)=C1\C(=O)CCCC1=NCCc1ccc(OCC)c(OCC)c1 | n | n | 15 | n | n | n
Cc1ccc(SCCNC(=O)C(C)C)cc1 | n | n | 16 | n | n | n
CN(c1ccc(O)cc1)c1nc(-c2ccccc2)cs1 | n | n | n | + | x | x
CCOC(=O)c1ccc(NC(=O)C23CCC(C)(C(=O)O2)C3(C)C)cc1 (configuration not stated) | n | n | 18.0 | n | n | n
NNC(=O)c1nc(-c2ccccc2)cc(-c2ccccc2)n1 | n | x | n | n | x | x
COc1cc(S(=O)(=O)N2CCN(c3ccccn3)CC2)ccc1Br | n | n | n | n | x | x
COc1ccc(NS(=O)(=O)c2cn(C)cn2)cc1 | n | n | n | n | x | x
CCN1CCN(C(=S)Nc2cccc([N+](=O)[O-])c2)CC1 | u | n | 25.6 | n | n | n
CC1CCCN(c2ccc(C(=O)Nc3ccc4c(c3)OCO4)cc2[N+](=O)[O-])C1 (configuration not stated) | n | n | 38 | n | n | n
NC(=O)C[C@H](N)c1cn([C@@H](CC(N)=O)C(=O)N2CCNCC2)nn1 | n | n | n | n | x | x
CCCNCC1C(Oc2ccc(Cl)cc2Cl)C(=O)N1c1cccc(C)c1C (configuration not stated) | n | n | 17 | n | n | n
COc1ccc(S(=O)(=O)Cc2ccc(C(=O)N3CCOCC3)o2)cc1 | n | n | 17 | n | n | n
CCOC(=O)c1sc2c(c1C)c(=O)n(CCO)c(=O)n2Cc1ccccc1 | n | n | n | n | x | x
Cc1ccccc1C(=O)NNC(=O)c1cccc(Br)c1 | n | n | n | n | x | x
COc1ccc(C=CC(=O)c2ccc3cc(OC)c(OC)cc3c2)cc1OC | x | x | 17 | x | n | n
C=CCn1c(SCC(=O)OCc2ccccc2)nc2c1c(=O)n(C)c(=O)n2C | n | n | n | n | x | x
O=[N+]([O-])c1ccc(Oc2cccc(Br)c2)c2ccncc12 | n | n | n | n | x | x
